Results filed as inconclusive are left out. Activity calls are given as the source filed them. Calls follow the shape of the dose curve; as a rule, active = well fitted inhibition curve with a large enough effect; inconclusive = small, poorly fitted or top-dose-only effect; inactive = no such curve, though single readings can be large or run the other way.
assay: Counterscreen Assay for Inhibitors of the ERK Signaling Pathway using a Homogeneous Screening Assay; details: AlphaScreen bead counterscreen in cell lysate, 5 h; series mostly up to 45.6 µM; activity change, negative = inhibition: at the top concentration
Description: qHTS Assay for Inhibitors of the ERK Signaling Pathway using a Homogeneous Screening Assay
NIH Chemical Genomics Center [NCGC]
NIH Molecular Libraries Screening Centers Network [MLSCN]
Assay Submitter (PI): Dr. Wei Zheng, NCGC/NIH
The Ras/extracellular-signal-regulated kinase (ERK) mitogen activated protein (MAP) kinase signaling pathway (ERK1/2 cascade) plays is a key role in transmitting signals from the cell surface to the nucleus (Nishida and Gotoh 1993; Chang and Karin, 2001). The cascade is initiated by the small G-protein Ras, which recruits Raf […], where activation occurs. Alternatively, this pathway can be activated by elevating intracellular cAMP.
Activation of the ERK pathway is essential in increased cell division and cell survival. Sustained and constitutive activation of the ERK pathway, however, has been linked to uncontrolled cell proliferation, increased cell survival, and tumor progression. Thus, the ERK has been as an attractive target for cancer chemotherapy in the past few years (Sebolt-Leopold and Herrera, 2004). Given its physiological and pathological importance, assessment of ERK phosphorylation has been broadly performed in both basic research and drug discovery. Most assays for the measurement of ERK phosphorylation use the antibody-based detection methods, such as western blot and ELISA. These assays require multiple reagent additions with cell wash steps and are not suitable for high-throughput screening.
The current cell-based ERK phosphorylation assay was performed using AlphaScreen platform. AlphaScreen is a two bead-based proximity-dependent chemical energy transfer luminescent assay platform. The assay reagents (ERK SureFire(TM) kit) were supplied from TGR BioSciences (Australia). In the presence of specific antibodies, phosphorylated ERK will bring "donor" and "acceptor" beads to a proximity range (<200 nm), and subsequently lead a chemical luminescent reaction upon exciting donor beads with 680 nm laser. To exclude the assay-related false positives, we used a biotinylated rabbit IgG to perform a counter-screen. The biotinylated antibody mimics the phosphorylated ERK1/2 for bringing streptavidin coated beads and protein-A coated beads to a proximity range for the AlphaScreen detection.
NCGC Assay Protocol Summary:
Biotinylated rabbit IgG was used to perform a counter-screen in the context of an AlphaScreen assay kit provided by PerkinElmer. Data were normalized to the controls for basal activity (DMSO only) and 100% activation (25 nM IgG). AC50 values were determined from concentration-response data modeled with the standard Hill equation.
(1) Seed 4 ul/well of resuspended frozen HEK293 cells containing 2000 cells in white 1536-well plates for overnight with 1% FBS at 37C under a humidified atmosphere containing 5% CO2 and 95% air.
(2) Add 23 nL compounds in DMSO solution. The final titration was 0.6 nM to 46 uM.
(3) Incubate at 37C for 30 min.
(4) Dispense 0.5uL vasopressin (25 nM in final)
(5) Incubate at 37C for 5 min.
(6) Dispense 0.5uL of 1:2 diluted 5x lysis buffer.
(7) Incubate at 37C for 10 min.
(8) Dispense 1.5uL of mixture of activation buffer and reaction buffer with AlphaScreen beads (streptavidin donor beads and protein-A acceptor beads, 10 ng/well for each).
(9) Incubate at room temperature for 5 hr.
(10) Detect the assay plate in an EnVision plate reader (PerkinElmer) using the AlphaScreen detection mode.
Keywords: ERK, MEK, type-1 vasopressin receptors, homogenous, cell-based kinase assay, MLSMR, MLSCN, NIH Roadmap, qHTS and NCGC

SMILES | Potency | activity change, negative = inhibition
O=C1c2ccc(O)c(O)c2C(=O)c2c(O)ccc(O)c21 | 4.47 µM (active) | 
CNc1cccc2c1C(=O)c1ccccc1C2=O | 5.01 µM (active) | 
CCCN1C(=O)/C(=C2/C=Cc3ccccc3N2CC)SC1=S | 3.55 µM (active) | 
Cn1c(=O)cc(Nc2ccccc2)c2c(=O)n(-c3ccccc3)c(=O)n(-c3ccccc3)c21 |  | -33.4% (inactive)
c1ccc(-c2csc(-c3nc4ccccc4[nH]3)n2)cc1 |  | -18.4% [at 57.5 µM] (inactive)
Fc1ccc(Nc2ncnc3sc4c(c23)CCC4)cc1F |  | -2.34% (inactive)
c1ccc(Nc2ncnc3ccc(-c4cccnc4)cc23)cc1 |  | -11.4% (inactive)
Cc1ccc(Nc2ncnc3sc(C)c(C)c23)cc1C |  | -15.2% (inactive)
COc1ccc(C(=O)c2ccc(Cl)c([N+](=O)[O-])c2)cc1 |  | -22.8% (inactive)
CC(=O)N1CCC(=NNc2nc3ccccc3s2)CC1 |  | -11.1% (inactive)
CCN(C1CCCCC1)S(=O)(=O)c1ccc(S(=O)(=O)NCc2ccncc2)cc1 |  | 9.89% [at 57.5 µM] (inactive)
COc1ccc(-c2n(CC(=O)OC3CC(C)CCC3C(C)C)c3ccccc3[n+]2C)cc1 (stereo not given) |  | -15% (inactive)
Fc1ccc(Nc2ncnc3sc4c(c23)CCC4)cc1 |  | -3.12% (inactive)
Cn1nc(-c2ccc(Cl)cc2)nc2c(=O)n(C)c(=O)nc1-2 |  | -26.1% (inactive)
CN(C)CCCn1cc(C2=C(c3c[nH]c4ccccc34)C(=O)NC2=O)c2ccccc21 | 35.5 µM (active) | 
CC(C)Cn1c(N)c(C(=O)CSc2ccc3c(c2)OCCO3)c(=O)n(C)c1=O |  | 16.2% [at 57.5 µM] (inactive)
N#CC(C#N)=C1C=CC=CN1/C(=C\c1ccco1)C(=O)c1ccc(Cl)cc1 |  | -19.5% (inactive)
CCCCC[C@H](O)C=C[C@H]1[C@H](O)CC(=O)[C@H]1CCCCCCC(=O)O |  | -32.4% [at 57.5 µM] (inactive)
C=C[C@]1(C)CC(=O)[C@@]2(O)[C@@]3(C)C(O)CCC(C)(C)C3C(O)C(OC(C)=O)[C@@]2(C)O1 (stereo not given in full) |  | -10.3% (inactive)
CCCNc1ncnc2sc(C)c(C)c12 |  | -22.1% (inactive)

SMILES | Potency | activity change, negative = inhibition
COc1ccc(C2=Nn3c(nnc3-c3ccccc3OC)SC2)cc1OC |  | 7.65% [at 57.5 µM] (inactive)
CC(/C=C/c1ccccc1)=N\Nc1ccccc1[N+](=O)[O-] | 3.16 µM (active) | 
Fc1cccc(Nc2ncnc3sc4c(c23)CCC4)c1 |  | -7.2% (inactive)
C=CS(=O)(=O)c1ccc(Oc2ccc(S(=O)(=O)C=C)cc2)cc1 |  | -15.2% [at 57.5 µM] (inactive)
C=C[C@@]1(C)CC(=O)[C@@]2(O)[C@@]3(C)[C@@H](O)CCC(C)(C)[C@@H]3[C@H](O)[C@H](OC(C)=O)[C@@]2(C)O1 |  | -8.35% (inactive)
COc1cc(C2CC(=O)c3c([nH]c(C(=O)OCCOC(C)C)c3C)C2)cc(OC)c1OC (stereo not given) |  | 4.07% [at 57.5 µM] (inactive)
Cc1cc2nc3ccc(=[N+](C)C)cc-3sc2cc1N |  | -11.8% (inactive)
O=C(Nc1nccs1)c1cc2sccc2n1Cc1ccc(F)cc1 |  | 7.37% [at 57.5 µM] (inactive)
COc1cc(C(=O)Nc2nc(-c3cccs3)cs2)cc(OC)c1OC |  | -25.6% [at 57.5 µM] (inactive)
COc1ccc(-c2ccc(SCC(=O)N3CCCC3)nn2)cc1OC |  | -11.4% [at 57.5 µM] (inactive)
CN(C)c1cc2c(Nc3ccc4c(cnn4Cc4ccccc4)c3)ncnc2cn1 |  | -6.45% (inactive)
COc1cc2ncnc(Nc3cccc(Cl)c3)c2cc1OC | inactive | 
Cc1cc(-c2ccccc2)n(-c2cc(N/N=C/c3ccccc3O)ncn2)n1 |  | -26.9% (inactive)
Cc1nc2ccccc2c2oc(C(=O)N3CCc4ccccc4C3)cc12 |  | -25.7% [at 57.5 µM] (inactive)
Cc1nc2ccccc2nc(=O)c1NNc1ccccc1 |  | -26.2% (inactive)
COc1cc2ncnc(NCc3cccc(Cl)c3)c2cc1OC |  | -22.8% (inactive)
Cc1sc2ncnc(Nc3ccccc3)c2c1C |  | -11.9% (inactive)
Cc1ccc(Nc2ncnc3sc(C)c(C)c23)cc1 |  | -17.7% (inactive)
O=c1cc(-c2ccc(O)cc2)oc2cccc(O)c12 |  | -22.6% (inactive)
COc1ccc(CC(=O)Nc2cccc(-c3nnc(-c4ccc(C)cc4)o3)c2)cc1OC |  | 16.5% [at 57.5 µM] (inactive)
